# Measurements reported in the supplement of paper PMC10037445.
# Several values for one entry are separate records, joined by “and”; a condition that tells them apart may be missing. Identical values can stand only once. In all, about 2,900 compounds were measured (“NF-kB SEAP reporter activity, fold change vs agonist alone”: median about 0.99, highest 2% from about 2.6 on). The sample as a whole holds a higher share of the highest values than the screen did.
# Tests used:
# RAW-Dual [1] = assay: NF-kB SEAP reporter activity, fold change vs agonist alone; higher = enhanced NF-kB activity; settings: library stock concentration (final ~1000-fold dilution): 10 mM
# How it was run: (§1)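 Cytotoxic wells were those whose IncuCyte confluency was below 70% of agonist controls in both mask sets. The cells were RAW-Dual macrophages at 50,000 cells/well in DMEM on 384-well plates, dosed with 50 nL of library stock by pin tool, stimulated with a PRR agonist 1 h later, and kept at 37 °C, 5% CO2 for 20 hours. IRF and NF-κB reporter activity, as fold change over agonist-alone wells, came from supernatant read by QuantiLuc luminescence and QuantiBlue absorbance, respectively.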
# RAW-Dual [2] = assay: NF-kB SEAP reporter activity, fold change vs agonist alone; cytotoxicity flag (confluency mask): cytotoxic (confluency <70% of control); higher = enhanced NF-kB activity
# How it was run: as §1
# RAW-Dual [3] = assay: NF-kB SEAP reporter activity, fold change vs agonist alone; cytotoxicity flag (confluency mask): not cytotoxic; higher = enhanced NF-kB activity
# How it was run: as §1
# [4] = cytotoxicity flag (confluency mask): not cytotoxic, agonist: Imiquimod (TLR7) […]
# [5] = cytotoxicity flag (confluency mask): not cytotoxic, agonist: MPLA (TLR4) […]
# [6] = agonist: ODN 1826 (TLR9) 0.5 ug/mL
# [7] = agonist: Pam2CSK4 (TLR2/6) 0.1 ug/mL
# [8] = agonist: Pam3CSK4 (TLR2/1) 0.1 ug/mL
smiles,measurement,setting,value
CCOC(=O)NC1CCC2C(C1)CC1C(=O)OC(C)C1C2/C=C/c1ccc(-c2cccc(F)c2)cn1 (stereo not given),NF-kB SEAP reporter activity,RAW-Dual [1]; [4],0.145
same,NF-kB SEAP reporter activity,RAW-Dual [1]; [5],0.289
NC(=O)N1CCC(CC(=O)N2CCC(C3c4ncc(Br)cc4CCc4cc(Cl)cc(Br)c43)CC2)CC1 (stereo not given) (library stock concentration (final ~1000-fold dilution): 10 mM),NF-kB SEAP reporter activity,RAW-Dual [2]; agonist: LPS (TLR4) 0.1 ug/mL,0.422
same,NF-kB SEAP reporter activity,RAW-Dual [2]; [6],0.347
same,NF-kB SEAP reporter activity,RAW-Dual [2]; [7],0.171
same,NF-kB SEAP reporter activity,RAW-Dual [2]; [8],0.223
NC(=O)N1CCC(CC(=O)N2CCC(C3c4ncc(Br)cc4CCc4cc(Cl)cc(Br)c43)CC2)CC1 (stereo not given),NF-kB SEAP reporter activity,"RAW-Dual [1]; cytotoxicity flag (confluency mask): cytotoxic (confluency <70% of control), agonist: Imiquimod (TLR7) […]",0.614
same,NF-kB SEAP reporter activity,"RAW-Dual [1]; cytotoxicity flag (confluency mask): cytotoxic (confluency <70% of control), agonist: MPLA (TLR4) […]",0.603
Nc1ccccc1NC(=O)c1cnccn1,NF-kB SEAP reporter activity,RAW-Dual [1]; [4],0.997
same,NF-kB SEAP reporter activity,RAW-Dual [1]; [5],1.12
O=C(Nc1ccc(O)cc1)c1ccccc1O,NF-kB SEAP reporter activity,RAW-Dual [1]; [4],1.68
same,NF-kB SEAP reporter activity,RAW-Dual [1]; [5],1.24
Nc1ccccc1NC(=O)c1cnccn1 (library stock concentration (final ~1000-fold dilution): 10 mM),NF-kB SEAP reporter activity,RAW-Dual [3]; agonist: LPS (TLR4) 0.1 ug/mL,1.4
same,NF-kB SEAP reporter activity,RAW-Dual [3]; [6],1.16
same,NF-kB SEAP reporter activity,RAW-Dual [3]; [7],0.443
same,NF-kB SEAP reporter activity,RAW-Dual [3]; [8],0.532
CC(=O)Nc1ccc(C(=O)Nc2ccccc2N)cc1 (library stock concentration (final ~1000-fold dilution): 10 mM),NF-kB SEAP reporter activity,RAW-Dual [3]; agonist: LPS (TLR4) 0.1 ug/mL,2.28
same,NF-kB SEAP reporter activity,RAW-Dual [3]; [6],2.86
same,NF-kB SEAP reporter activity,RAW-Dual [3]; [7],0.724
same,NF-kB SEAP reporter activity,RAW-Dual [3]; [8],0.832
CC(=O)Nc1ccc(C(=O)Nc2ccccc2N)cc1,NF-kB SEAP reporter activity,RAW-Dual [1]; [4],2.21
same,NF-kB SEAP reporter activity,RAW-Dual [1]; [5],1.74
O=C(Nc1ccc(O)cc1)c1ccccc1O (library stock concentration (final ~1000-fold dilution): 10 mM),NF-kB SEAP reporter activity,RAW-Dual [3]; agonist: LPS (TLR4) 0.1 ug/mL,1.17
same,NF-kB SEAP reporter activity,RAW-Dual [3]; [6],1.93
same,NF-kB SEAP reporter activity,RAW-Dual [3]; [7],0.921
same,NF-kB SEAP reporter activity,RAW-Dual [3]; [8],1.04
CO/N=C(\C(=O)NC1C(=O)N2C(C(=O)O)=C(CSc3nnnn3C)CSC12)c1csc(N)n1.CO/N=C(\C(=O)NC1C(=O)N2C(C(=O)O)=C(CSc3nnnn3C)CSC12)c1csc(N)n1.Cl (stereo not given) (library stock concentration (final ~1000-fold dilution): 10 mM),NF-kB SEAP reporter activity,RAW-Dual [3]; agonist: LPS (TLR4) 0.1 ug/mL,0.999
same,NF-kB SEAP reporter activity,RAW-Dual [3]; [6],0.966
same,NF-kB SEAP reporter activity,RAW-Dual [3]; [7],1.14
same,NF-kB SEAP reporter activity,RAW-Dual [3]; [8],0.939
CO/N=C(\C(=O)NC1C(=O)N2C(C(=O)O)=C(CSc3nnnn3C)CSC12)c1csc(N)n1.CO/N=C(\C(=O)NC1C(=O)N2C(C(=O)O)=C(CSc3nnnn3C)CSC12)c1csc(N)n1.Cl (stereo not given),NF-kB SEAP reporter activity,RAW-Dual [1]; [5],1.06
Cl.Cl.N/C(=N\OCC(O)CN1CCCCC1)c1cccnc1 (stereo not given),NF-kB SEAP reporter activity,RAW-Dual [1]; [4],0.94
same,NF-kB SEAP reporter activity,RAW-Dual [1]; [5],1.08
Cl.Cl.N/C(=N\OCC(O)CN1CCCCC1)c1cccnc1 (stereo not given) (library stock concentration (final ~1000-fold dilution): 10 mM),NF-kB SEAP reporter activity,RAW-Dual [3]; agonist: LPS (TLR4) 0.1 ug/mL,1.1
same,NF-kB SEAP reporter activity,RAW-Dual [3]; [6],0.949
same,NF-kB SEAP reporter activity,RAW-Dual [3]; [7],1.15
same,NF-kB SEAP reporter activity,RAW-Dual [3]; [8],1.09
NC(CSC(c1ccccc1)(c1ccccc1)c1ccccc1)C(=O)O (stereo not given) (library stock concentration (final ~1000-fold dilution): 10 mM),NF-kB SEAP reporter activity,RAW-Dual [3]; agonist: LPS (TLR4) 0.1 ug/mL,0.775
same,NF-kB SEAP reporter activity,RAW-Dual [3]; [6],0.732
same,NF-kB SEAP reporter activity,RAW-Dual [3]; [7],0.699
same,NF-kB SEAP reporter activity,RAW-Dual [3]; [8],0.656
NC(CSC(c1ccccc1)(c1ccccc1)c1ccccc1)C(=O)O (stereo not given),NF-kB SEAP reporter activity,RAW-Dual [1]; [4],0.946
same,NF-kB SEAP reporter activity,RAW-Dual [1]; [5],0.976
CC(C)c1nc(N(C)S(C)(=O)=O)nc(-c2ccc(F)cc2)c1/C=C/C(O)CC(O)CC(=O)O (stereo not given),NF-kB SEAP reporter activity,RAW-Dual [1]; [5],1.1
CC(C)c1c(C(=O)Nc2ccccc2)c(-c2ccccc2)c(-c2ccc(F)cc2)n1CCC(O)CC(O)CC(=O)O (stereo not given) (library stock concentration (final ~1000-fold dilution): 10 mM),NF-kB SEAP reporter activity,RAW-Dual [3]; agonist: LPS (TLR4) 0.1 ug/mL,1.85 and 2.93
same,NF-kB SEAP reporter activity,RAW-Dual [3]; [6],1.49 and 1.82
same,NF-kB SEAP reporter activity,RAW-Dual [3]; [7],1.03 and 1.49
same,NF-kB SEAP reporter activity,RAW-Dual [3]; [8],1.3 and 1.42
CC(C)c1nc(N(C)S(C)(=O)=O)nc(-c2ccc(F)cc2)c1C=CC(O)CC(O)CC(=O)O (stereo not given) (library stock concentration (final ~1000-fold dilution): 10 mM),NF-kB SEAP reporter activity,RAW-Dual [3]; agonist: LPS (TLR4) 0.1 ug/mL,1.43
same,NF-kB SEAP reporter activity,RAW-Dual [3]; [6],1.24
same,NF-kB SEAP reporter activity,RAW-Dual [3]; [7],1.01
same,NF-kB SEAP reporter activity,RAW-Dual [3]; [8],1.2
CC(C)c1nc(N(C)S(C)(=O)=O)nc(-c2ccc(F)cc2)c1/C=C/C(O)CC(O)CC(=O)O (stereo not given) (library stock concentration (final ~1000-fold dilution): 10 mM),NF-kB SEAP reporter activity,RAW-Dual [3]; agonist: LPS (TLR4) 0.1 ug/mL,0.973
same,NF-kB SEAP reporter activity,RAW-Dual [3]; [6],1.18
same,NF-kB SEAP reporter activity,RAW-Dual [3]; [7],1.21
same,NF-kB SEAP reporter activity,RAW-Dual [3]; [8],1.1
CC(C)n1c(C=CC(O)CC(O)CC(=O)O)c(-c2ccc(F)cc2)c2ccccc21 (stereo not given) (library stock concentration (final ~1000-fold dilution): 10 mM),NF-kB SEAP reporter activity,RAW-Dual [3]; agonist: LPS (TLR4) 0.1 ug/mL,3.64
same,NF-kB SEAP reporter activity,RAW-Dual [3]; [6],2.92
same,NF-kB SEAP reporter activity,RAW-Dual [3]; [7],2.13
same,NF-kB SEAP reporter activity,RAW-Dual [3]; [8],3.38
CC(C)c1nc(N(C)S(C)(=O)=O)nc(-c2ccc(F)cc2)c1C=CC(O)CC(O)CC(=O)O (stereo not given),NF-kB SEAP reporter activity,RAW-Dual [1]; [4],0.909
same,NF-kB SEAP reporter activity,RAW-Dual [1]; [5],1.05
CC(C)n1c(C=CC(O)CC(O)CC(=O)O)c(-c2ccc(F)cc2)c2ccccc21 (stereo not given),NF-kB SEAP reporter activity,RAW-Dual [1]; [4],2.45
same,NF-kB SEAP reporter activity,RAW-Dual [1]; [5],2.14
O=C(O)CC(O)CC(O)C=Cc1c(C2CC2)nc2ccccc2c1-c1ccc(F)cc1 (stereo not given),NF-kB SEAP reporter activity,RAW-Dual [1]; [4],2.52
same,NF-kB SEAP reporter activity,RAW-Dual [1]; [5],2.05
O=C(O)CC(O)CC(O)C=Cc1c(C2CC2)nc2ccccc2c1-c1ccc(F)cc1 (stereo not given) (library stock concentration (final ~1000-fold dilution): 10 mM),NF-kB SEAP reporter activity,RAW-Dual [3]; agonist: LPS (TLR4) 0.1 ug/mL,3
same,NF-kB SEAP reporter activity,RAW-Dual [3]; [6],3
same,NF-kB SEAP reporter activity,RAW-Dual [3]; [7],2.4
same,NF-kB SEAP reporter activity,RAW-Dual [3]; [8],3.31
